Records with an inconclusive call do not appear. Where a call stands in place of a potency, no number is given. A number with no mark means an inactive call. The source made the active and inactive calls. The call rests on the fitted dose curve; in most records, active means well fitted inhibition curve with a large enough effect; inconclusive means small, poorly fitted or top-dose-only effect; inactive means flat fitted curve, though single readings scatter.

This assay deals with CRL-7250. Briefly: qHTS assay to identify novel small-molecules to repurpose for Merkel cell carcinoma treatment (AID 1296009). Further: nearly all actives have a fitted effect of over 60% in size. Particulars: MCC and control cell lines, CellTiter-Glo viability, 72 h; series mostly up to 92 µM. The procedure, abridged: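 Cells exposed to NPC (8-point) and MIPE (11-point) compound dilutions for 72 hr at 37 degree celsius; viability read by CellTiter-Glo luminescence, normalized to no-cell and DMSO in-plate controls.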
A general note: qHTS replaces the single test concentration by a dilution series.

Regarding `COc1cc(C2CC(=O)Nc3c2cc(Br)c2ccccc32)cc(OC)c1OC` (configuration not stated), the Potency result is “inactive”.

As for `COc1c(CCC(=O)O)cccc1O[C@@H]1O[C@H](CO)[C@@H](O)[C@H](O)[C@H]1O`, the Potency result is “inactive”.

On to `COc1cc2c(cc1OC)CC(=O)N(CCCNC[C@H]1Cc3cc(OC)c(OC)cc31)CC2`, for which the Potency result is “inactive”.

On to `C[C@@H]1CC[C@]2(C(=O)O[C@@H]3O[C@H](CO)[C@@H](O)[C@H](O)[C@H]3O)CC[C@]3(C)C(=CCC4[C@@]5(C)C[C@@H](O)[C@H](O)[C@](C)(C(=O)O)C5CC[C@]43C)[C@@H]2[C@]1(C)O` (some centres not stated), for which the Potency result is “inactive”.

With `COc1cc(C)c(C(=O)O[C@@H]2[C@H](O)[C@@H](CO)O[C@H]2n2ccc(=O)[nH]c2=O)c(OC)c1`, the Potency result was “inactive”.

Consider `O=C(O)c1ccccc1NC(=O)N1CCC(c2ccccc2C(F)(F)F)CC1`, for which the Potency entry is “inactive”.

In the case of `C=C[C@H]1CN2CC[C@H]1C[C@@H]2C(O)c1ccnc2ccc(OC)cc12` (some centres not stated), the Potency entry is “inactive”.

Turning to `CC(C)CC(=O)OC[C@H]1O[C@@](COC(=O)CC(C)C)(O[C@H]2O[C@H](CO)[C@@H](O)[C@H](O)[C@H]2OC(=O)CC(C)C)[C@@H](OC(=O)CC(C)C)[C@@H]1O`, the Potency entry is “inactive”.

For the compound `C=CC1(C)C=C2C(=O)CC3C(C)(C)CCCC3(C(=O)O)C2(O)CC1` (configuration not stated), the Potency entry is “inactive”.

`C[C@@H]1O[C@@H](O[C@H]2[C@H](O[C@H]3[C@H](O[C@H]4CC[C@@]5(CO)C(CC[C@]6(C)C5CC=C5C7CC(C)(C)C[C@@H](O)[C@]7(C)CC[C@]56C)C4(C)C)O[C@H](C(=O)O)[C@@H](O)[C@@H]3O)OC[C@@H](O)[C@@H]2O)[C@H](O)[C@H](O)[C@H]1O` (some centres not stated): the outcome was “inactive [at 9.27 µM]”.

Consider `O=C(O)/C=C/c1ccc(O[C@@H]2O[C@H](CO)[C@@H](O)[C@H](O)[C@H]2O)cc1`, for which the Potency result was “inactive”.

In the case of `CC1=C2C(=O)C=C(CO[C@@H]3O[C@H](CO)[C@@H](O)[C@H](O)[C@H]3O)[C@@H]2[C@H]2OC(=O)[C@H](C)[C@@H]2[C@@H](O)C1`, the Potency entry is “inactive”.

With `Cn1nc(C(C)(C)C)cc1C(=O)NC(Cc1cccc(Cl)c1)C(=O)NCC#N` (configuration not stated), the Potency entry was “inactive”.

With `C=C(C)[C@@H](C)[C@H]1O[C@]23C[C@]4(CO2)C(CCC2[C@@]5(C)CC[C@H](O[C@@H]6OC[C@H](O)[C@H](O[C@@H]7O[C@H](CO)[C@@H](O)[C@H](O)[C@H]7O)[C@H]6O[C@@H]6O[C@@H](CO)[C@H](O)[C@H]6O)C(C)(C)C5CC[C@]24C)C3[C@@](C)(O)[C@@H]1OC(C)=O` (some centres not stated), the outcome is “inactive [at 9.27 µM]”.

With `NCCCC[C@H](NC(=O)[C@@H]1Cc2ccccc2CN1C(=O)CCC(=O)c1ccccc1)C(=O)NCC(c1ccccc1)c1ccccc1`, the Potency result is “inactive”.

Turning to `C=CC(C)(CC/C=C(\C)C(=O)OC)OC1OC(COC(=O)CC(C)(O)CC(=O)O)C(OC2OC(CO)C(O)C(O)C2O)C(O)C1O` (configuration not stated), the Potency result is “inactive”.

Take `Cc1c(NC(=O)N2CCOCC2)ccc2c1c1ccccc1n2C(C)C`: the Potency result is “inactive”.

Take `O=C(Cc1ccc(Cl)cc1)Nc1cnccc1C(=O)O`: the Potency result was “inactive”.

On to `CC(=O)OCC(Cc1ccccc1)NC(=O)C(Cc1ccccc1)NC(=O)c1ccccc1` (configuration not stated), for which the Potency entry was “inactive”.

On to `COCCOc1cnc2ccn([C@H](C)c3nnc4c(F)cc(-c5cnn(C)c5)cn34)c(=O)c2c1`, for which the Potency entry is “inactive”.

With `COc1cc(/C=C/C(=O)O)ccc1O[C@@H]1O[C@H](CO)[C@@H](O)[C@H](O)[C@H]1O[C@@H]1OC[C@](O)(CO)[C@H]1O`, the Potency entry was “inactive”.

As to `CC1(C)CC[C@]2(C(=O)O[C@@H]3O[C@H](CO)[C@@H](O)[C@H](O)[C@H]3O)CC[C@]3(C)C(=CCC4[C@@]5(C)C[C@@H](O)[C@H](O)C(C)(C)C5[C@H](O)C[C@]43C)[C@@H]2[C@@H]1O` (some centres not stated), the Potency entry is “inactive”.

As for `C=C1CCC[C@]2(C)C[C@]3(O)OC(=O)C(C)=C3C[C@@H]12`, the Potency result is “inactive”.

In the case of `O=C(O)c1ccc(OC2OC(CO)C(O)C(O)C2O)cc1` (configuration not stated), the Potency result is “inactive”.

Regarding `O=C(Nc1ccccc1Br)NC1CCN(c2ccc(C(F)(F)F)cn2)C1` (configuration not stated), the Potency entry is “inactive”.

In the case of `CC1(C)CCC2(C(=O)OC3OC(COC4OC(CO)C(O)C(O)C4O)C(O)C(O)C3O)CCC3(C)C(=CCC4C5(C)CCC(O)C(C)(C(=O)O)C5CCC43C)C2C1O` (configuration not stated), the outcome was “inactive [at 9.27 µM]”.

For the compound `COc1ccncc1C(=O)NC(=O)Nc1ccc(-c2ccccc2)c(C(F)(F)F)c1`, the Potency entry was “inactive”.

On to `CC1(C)CCCC2(C)C1C(O)C=C(CO)C2(O)CO` (configuration not stated), for which the Potency entry is “inactive”.

Turning to `CC[C@H](NC(=O)c1c(O)c(-c2ccccc2)nc2ccccc12)c1ccccc1`, the Potency entry is “inactive”.

Take `CCOC(=O)c1sc(NC(=O)[C@H](C(C)C)n2c(=O)[nH]c3ccccc3c2=O)nc1C`: the Potency result is “inactive”.

On to `C/C=C(\C)C(=O)OC1C2(O)CC3=C4CC(=O)OC(c5ccoc5)C4(C)CCC3C(C)(C2=O)C(C(OC(C)=O)C(=O)OC)C1(C)C` (configuration not stated), for which the Potency entry is “inactive”.

On to `C=CC1C(O[C@@H]2O[C@H](CO)[C@@H](O)[C@H](O)[C@H]2O)OC=C(C(=O)OC)C1CC(=O)O` (some centres not stated), for which the Potency entry was “inactive”.

On to `CC(C)[C@@H]1C(=O)N(S(C)(=O)=O)[C@@H]2CCN(C(=O)/C=C/CN3CCCCC3)[C@H]21`, for which the Potency result is “inactive”.

With `CC1(C)CC[C@]2(C(=O)O[C@@H]3O[C@H](CO)[C@@H](O)[C@H](O)[C@H]3O)CC[C@]3(C)C(=CCC4[C@@]5(C)C[C@@H](O)[C@H](O)[C@](C)(C=O)C5CC[C@]43C)[C@@H]2[C@@H]1O` (some centres not stated), the Potency entry is “inactive”.

Take `CCC(C)C(=O)OC[C@H]1O[C@H](O[C@H]2O[C@H](CO)[C@@H](O)[C@H](O)[C@H]2O)[C@H](O)[C@@H](O)[C@@H]1O` (some centres not stated): the Potency entry is “inactive”.

On to `O=C(NCC1(N2CCN(c3ccccc3)CC2)CCOCC1)c1cccnc1Sc1ccccc1`, for which the Potency result was “inactive”.

Take `O=C(OC[C@H]1O[C@@H](Oc2ccccc2COC(=O)C2(O)C=CCCC2O)[C@H](O)[C@@H](O)[C@@H]1O)c1ccccc1` (some centres not stated): the Potency entry is “inactive”.

For the compound `C=C(C(=O)O)C1CC2=C(C)CCCC2(C)C[C@@H]1O` (some centres not stated), the Potency result was “inactive”.

With `C/C=C(\C)C1C(C)=CC2CCC(OS(=O)(=O)O)C(C)C2C1/C=C/C=C/C(=O)O` (configuration not stated), the Potency entry is “inactive”.

`CC1(C)CC2C(O)C3=C(CC(C)(O)C2C1)C(=O)OC3` (configuration not stated): the Potency result was “inactive”.

As for `CC1OC(O[C@H]2[C@@H](O)C[C@@]3(C)C([C@H](O)C[C@]4(C)C3CC=C3C5CC(C)(C)CC[C@]5(C(=O)OC5OC(CO)C(O)C(O)C5OC5OCC(OC6OCC(OC7OCC(O)C(O)C7O)C(O)C6O)C(OC6OCC(O)(CO)C6O)C5O)CC[C@]34C)[C@]2(C)CO)C(O)C(O)C1O` (some centres not stated), the outcome is “inactive [at 9.27 µM]”.

For `CC(C)(O)[C@H]1CC[C@@](C)([C@H]2[C@@H](O)C[C@@]3(C)[C@@H]4C[C@H](O[C@@H]5O[C@H](CO)[C@@H](O)[C@H](O)[C@@H]5O)[C@H]5C(C)(C)[C@@H](O[C@@H]6OC[C@@H](O)[C@H](O)[C@@H]6O)CC[C@@]56C[C@@]46CC[C@]23C)O1`, the Potency entry was “inactive”.

Values taken from PubChem BioAssay (NCATS).
